Measurements reported in PubChem BioAssay (NCI).
“And” between values parts separate entries of the source, which are not always exact repeats. Identical values can stand only once. This is part of a sample that, as a whole, favours compounds with a hit. Of some 83,000 tested, about 20% had one in any assay.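 In brief: 96-well plates, 48 h treatment, single concentration, percent growth endpoint.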 The source made the active and inactive calls. How the source made its calls: active means growth percent below 10; inactive means the rest. Where a SMILES comes first, the peptide text is derived from it.

Each compound was assayed on SK-MEL-2 melanoma (assay: NCI-60 one-dose screen, 48 h (100 = growth as untreated, 0 = no growth, -100 = all killed)). Conditions: 10 µM unless noted.

SMILES	growth
NC(Cc1c[nH]c2ccccc12)C(=O)O (stereo unspecified)	110% (inactive)
CC(C)NC(=O)N/C=C(\C#N)C(N)=O	101% (inactive)
CC(=O)OCC1OC(OC(C)=O)C(OC(C)=O)C(OC(C)=O)C1OC(C)=O (stereo unspecified)	109% (inactive) and 111% (inactive)
Cc1cc(-c2ccc(N=Nc3ccc4c(S(=O)(=O)O)cc(S(=O)(=O)O)c(N)c4c3O)c(C)c2)ccc1N=Nc1ccc2c(S(=O)(=O)O)cc(S(=O)(=O)O)c(N)c2c1O	112% (inactive)
COc1ccc(C(=O)CC(c2ccccc2)C(C#N)c2ccccc2)cc1 (stereo unspecified)	71.6% (inactive)
Cc1ccc(=O)[nH]n1	116% (inactive) and 99.5% (inactive)
O=C1C=C(Nc2ccccc2)c2ccccc2C1=O	101% (inactive)
CN1CNC(=O)NC1	114% (inactive)
COc1cc(C(O)C2C(=O)OCC2C2(c3ccc4c(c3)OCO4)SCCCS2)cc(OC)c1OC (stereo unspecified)	95.6% (inactive)
O=C(O)/C=C\C(=O)Nc1cccc2ccccc12	88.2% (inactive) and 130% (inactive)
NN1CCOC(c2ccccc2)C1 (stereo unspecified)	110% (inactive)
c1ccc(-c2nc3ccccc3s2)cc1	112% (inactive)
NC(Cc1ccccc1)C(=O)NC(Cc1ccccc1)C(=O)O (stereo not drawn) (H-Phe-Phe-OH; configuration not given here)	99.1% (inactive) and 104% (inactive)
COc1ccc2cc1Oc1ccc(cc1)C[C@H]1c3cc(c(OC)cc3CCN1C)Oc1c(OC)c(OC)cc3c1[C@H](C2)N(C)CC3	131% (inactive)
Oc1ccc(Cc2ccccc2Cl)c(O)c1	97.8% (inactive)
CN(C)c1ccc(/C=C\C(=O)c2ccccc2)cc1	93.3% (inactive) and 91.9% (inactive) and 72.1% (inactive)
c1ccc2c(c1)OC1OC2Oc2ccccc21	87.7% (inactive)
NC1CCC(C(=O)O)CC1 (stereo unspecified)	104% (inactive) and 102% (inactive)
CC1(C)COC(=S)N1	107% (inactive)

SMILES	growth
C/C(=C\c1ccccc1)c1ccccn1	128% (inactive)
CCN(CCNS(C)(=O)=O)c1ccc(N)c(C)c1	21.6% (inactive)
O=CN1CCCCC1	125% (inactive)
CCCCOC(=O)/C=C\C(=O)NC(N)=O	111% (inactive)
CC[C@H](CC[C@@H](C)[C@H]1CC[C@H]2[C@@H]3CC=C4C[C@@H](O)CC[C@]4(C)[C@H]3CC[C@]12C)C(C)C	100% (inactive) and 117% (inactive)
N#CC(C#N)N=Nc1ccc(Cl)cc1	77.3% (inactive)
O=C1OC(C(O)C(O)CO)C(O)=C1O (stereo unspecified)	92.9% (inactive) and 101% (inactive)
CCCCCCCCCCCCCCCCC(C(=O)O)C(O)(CC(=O)O)C(=O)O (stereo unspecified)	95.4% (inactive) and -42.9% (active)
CC(C)C(C)(C)c1ccc(O)cc1	104% (inactive)
OCC1OC(O)C(O)C(O)C1O (stereo unspecified)	115% (inactive)
CC1CCC2(OC1)OC1CC3C4CC=C5CC(O)CCC5(C)C4CCC3(C)C1C2C (stereo unspecified)	122% (inactive)
O=C(/C=C/c1ccccc1)c1ccccc1	101% (inactive)
O=c1[nH]cnc2c1ncn2C1OC(CO)C(O)C1O (stereo unspecified)	110% (inactive)
Nc1ccc2c(O)cc(S(=O)(=O)O)cc2c1	108% (inactive) and 92.1% (inactive)
CC1CCC2(C(=O)O)CCC3(C)C(=CCC4C5(C)CCC(O)C(C)(C)C5CCC43C)C2C1C (stereo unspecified)	82.5% (inactive) and 86.8% (inactive)
CC1CCC(C(C)C)C(NNC(N)=O)C1 (stereo unspecified)	107% (inactive)
CC(=O)Nc1ccc(S(N)(=O)=O)cc1	109% (inactive) and 110% (inactive)
Cc1cc2ccccc2cn1	107% (inactive)
C#CCOC(=O)Nc1ccccc1	109% (inactive)

These compounds were tested on EKVX NSCLC in the same assay as above. Conditions: 10 µM.

SMILES	growth
NC(Cc1c[nH]c2ccccc12)C(=O)O (stereo unspecified)	93.1% (inactive) and 101% (inactive)
CC(C)NC(=O)N/C=C(\C#N)C(N)=O	97.2% (inactive)
CC(=O)OCC1OC(OC(C)=O)C(OC(C)=O)C(OC(C)=O)C1OC(C)=O (stereo unspecified)	99.7% (inactive)
Cc1cc(-c2ccc(N=Nc3ccc4c(S(=O)(=O)O)cc(S(=O)(=O)O)c(N)c4c3O)c(C)c2)ccc1N=Nc1ccc2c(S(=O)(=O)O)cc(S(=O)(=O)O)c(N)c2c1O	86.6% (inactive)
COc1ccc(C(=O)CC(c2ccccc2)C(C#N)c2ccccc2)cc1 (stereo unspecified)	84.9% (inactive)
Cc1ccc(=O)[nH]n1	114% (inactive) and 115% (inactive)
O=C1C=C(Nc2ccccc2)c2ccccc2C1=O	99.8% (inactive)
CN1CNC(=O)NC1	97.3% (inactive)
COc1cc(C(O)C2C(=O)OCC2C2(c3ccc4c(c3)OCO4)SCCCS2)cc(OC)c1OC (stereo unspecified)	88.7% (inactive)
O=C(O)/C=C\C(=O)Nc1cccc2ccccc12	65.1% (inactive) and 112% (inactive)
NN1CCOC(c2ccccc2)C1 (stereo unspecified)	115% (inactive)
c1ccc(-c2nc3ccccc3s2)cc1	85.5% (inactive)
NC(Cc1ccccc1)C(=O)NC(Cc1ccccc1)C(=O)O (stereo not drawn) (H-Phe-Phe-OH; configuration not given here)	98% (inactive)
COc1ccc2cc1Oc1ccc(cc1)C[C@H]1c3cc(c(OC)cc3CCN1C)Oc1c(OC)c(OC)cc3c1[C@H](C2)N(C)CC3	80.5% (inactive)
Oc1ccc(Cc2ccccc2Cl)c(O)c1	96.3% (inactive)
CN(C)c1ccc(/C=C\C(=O)c2ccccc2)cc1	105% (inactive)
c1ccc2c(c1)OC1OC2Oc2ccccc21	105% (inactive)
NC1CCC(C(=O)O)CC1 (stereo unspecified)	103% (inactive) and 105% (inactive)
CC1(C)COC(=S)N1	94.1% (inactive)

SMILES	growth
C/C(=C\c1ccccc1)c1ccccn1	98.7% (inactive)
CCN(CCNS(C)(=O)=O)c1ccc(N)c(C)c1	88.9% (inactive)
O=CN1CCCCC1	94.9% (inactive)
CCCCOC(=O)/C=C\C(=O)NC(N)=O	95% (inactive)
CC[C@H](CC[C@@H](C)[C@H]1CC[C@H]2[C@@H]3CC=C4C[C@@H](O)CC[C@]4(C)[C@H]3CC[C@]12C)C(C)C	102% (inactive) and 107% (inactive)
N#CC(C#N)N=Nc1ccc(Cl)cc1	77% (inactive)
O=C1OC(C(O)C(O)CO)C(O)=C1O (stereo unspecified)	110% (inactive) and 99.5% (inactive)
CCCCCCCCCCCCCCCCC(C(=O)O)C(O)(CC(=O)O)C(=O)O (stereo unspecified)	38.2% (inactive)
CC(C)C(C)(C)c1ccc(O)cc1	107% (inactive)
OCC1OC(O)C(O)C(O)C1O (stereo unspecified)	114% (inactive)
CC1CCC2(OC1)OC1CC3C4CC=C5CC(O)CCC5(C)C4CCC3(C)C1C2C (stereo unspecified)	96.6% (inactive)
O=C(/C=C/c1ccccc1)c1ccccc1	93.4% (inactive)
O=c1[nH]cnc2c1ncn2C1OC(CO)C(O)C1O (stereo unspecified)	123% (inactive) and 107% (inactive) and 93.1% (inactive)
Nc1ccc2c(O)cc(S(=O)(=O)O)cc2c1	102% (inactive) and 110% (inactive)
CC1CCC2(C(=O)O)CCC3(C)C(=CCC4C5(C)CCC(O)C(C)(C)C5CCC43C)C2C1C (stereo unspecified)	74% (inactive) and 70.8% (inactive)
CC1CCC(C(C)C)C(NNC(N)=O)C1 (stereo unspecified)	101% (inactive)
CC(=O)Nc1ccc(S(N)(=O)=O)cc1	102% (inactive)
Cc1cc2ccccc2cn1	93% (inactive)
C#CCOC(=O)Nc1ccccc1	99.1% (inactive)
